Data taken from the supplement of paper PMC10127200.
Counter-ions that a name gives are not always drawn.

Columns and labels:
Test in all cases: Euclidean distance of Cell Painting phenotypic profile (signed KS, 77 features) to DMSO centroid (dimensionless distance); 5 or 10 uM (library dependent); higher = stronger phenotypic change vs DMSO (phenoactivity)
Conditions in all cases: 48 h
786-O = system: 786-O
In short: (§1)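 Library compounds were applied at 10 or 5 uM, depending on the library, with 0.1% DMSO final, for 48 h to five cancer lines and a healthy fibroblast line. After staining, cells were imaged confocally at 20X across 9 fields per well, and Harmony extracted 77 features, each scored as a signed Kolmogorov-Smirnov statistic against vehicle wells on the same plate. Phenoactivity is the Euclidean distance between each profile and the median vehicle profile, with profiles first plate-position corrected, correlation-weighted and averaged over replicates at the top dose.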

A549 = system: A549
In short: as §1

DU145 = system: DU145
In short: as §1

FB = system: FB
In short: as §1

HEPG2 = system: HEPG2
In short: as §1

OVCAR4 = system: OVCAR4
In short: as §1

Row | Compound | Euclidean distance (786-O) | Euclidean distance (A549) | Euclidean distance (DU145) | Euclidean distance (FB) | Euclidean distance (HEPG2) | Euclidean distance (OVCAR4)
1 | CC(C)(Oc1ccc(C(=O)c2ccc(Cl)cc2)cc1)C(=O)O [Fenofibric acid] | 0.559 | 1.24 | 0.978 | 1.59 | 0.698 | 0.976
2 | Clc1ccccc1C(c1ccccc1)(c1ccccc1)n1ccnc1 [Clotrimazole] | 2.01 | 1.31 | 1.38 | 1.42 | 1.76 | 1.64
3 | CC1(C)O[C@@H]2C[C@H]3[C@@H]4C[C@H](F)C5=CC(=O)C=C[C@]5(C)[C@@]4(F)[C@@H](O)C[C@]3(C)[C@]2(C(=O)CO)O1 [Fluocinolone Acetonide] | 1.43 | 1.77 | 2 | 2.02 | 0.86 | 2.22
4 | COc1ccc(-c2cc(=O)c3c(O)c(OC)c(O)cc3o2)cc1OC [Eupatilin] | 1.61 | 1.04 | 1.76 | 1.51 | 1.35 | 0.872
5 | Cc1cc(O)c2c(c1)C(=O)c1cccc(O)c1C2=O [Chrysophanic Acid] | 1.36 | 0.646 | 1.3 | 1.64 | 1.34 | 1.43
6 | CC(C)(C)c1nc(-c2cccc(NS(=O)(=O)c3c(F)cccc3F)c2F)c(-c2ccnc(N)n2)s1 [Dabrafenib Mesylate] | 1.18 | 1.23 | 1.47 | 3.79 | 1.3 | 1.47
7 | CN(C)CCOC(=O)COc1ccc(Cl)cc1 [Meclofenoxate (Centrophenoxine) HCl] | 0.714 | 0.913 | 1.3 | 0.93 | 1.13 | 1.29
8 | Cc1cc(Nc2ncnc3ccc(-c4ccc(CNCCS(C)(=O)=O)o4)cc23)ccc1Oc1ccn2ncnc2c1 [HER2-Inhibitor-1] | 1.06 | 0.771 | 1.08 | 1.37 | 1.3 | 1.22
9 | CN(C)CCCN1c2ccccc2Sc2ccc(C(F)(F)F)cc21 [Triflupromazine hydrochloride] | 1.77 | 1.63 | 1.6 | 2.36 | 1.76 | 1.47
10 | CNC(=O)[C@H](Cc1ccccc1)NC(=O)[C@H](CC(C)C)[C@H](CSc1cccs1)C(=O)NO [Batimastat (BB-94)] | 1.52 | 1.51 | 1.25 | 1.68 | 2.06 | 1.53
11 | COCCNc1cc(NC(=O)N2CCCc3cc(CN4CCN(C)CC4=O)c(C=O)nc32)ncc1C#N | 0.599 | 1.34 | 0.736 | 1.03 | 1.18 | 0.826
12 | O=C(Nc1c[nH]nc1-c1nc2ccc(CN3CCOCC3)cc2[nH]1)NC1CC1 | 3.05 | 3.01 | 3 | 2.87 | 2.74 | 2.7
13 | C#C[C@]1(O)CC[C@H]2[C@@H]3CCC4=CC(=O)CC[C@@H]4[C@H]3CC[C@@]21C [Norethindrone] | 1 | 0.864 | 0.791 | 1.2 | 0.575 | 1.29
14 | CC1(C)O[C@@H]2C[C@H]3[C@@H]4CCC5=CC(=O)C=C[C@]5(C)[C@H]4[C@@H](O)C[C@]3(C)[C@]2(C(=O)CO)O1 [Desonide] | 1.09 | 1.9 | 2.27 | 1.55 | 0.639 | 1.61
15 | O=c1ccc2cc(O)c(O)cc2o1 [Esculetin] | 1.31 | 0.797 | 1.69 | 0.959 | 1.2 | 0.988
16 | C[C@@H]1CCO[C@H]2Cn3cc(C(=O)NCc4ccc(F)cc4F)c(=O)c(O)c3C(=O)N12 [Dolutegravir Sodium] | 0.603 | 0.757 | 0.904 | 0.594 | 0.621 | 0.881
17 | CONC(=O)Nc1ccc(-c2sc3c(c2CN(C)C)c(=O)n(-c2ccc(OC)nn2)c(=O)n3Cc2c(F)cccc2F)cc1 [Relugolix] | 1.06 | 0.927 | 1.37 | 1.4 | 0.841 | 1.3
18 | Nc1ncnc2c1c(-c1cnc3[nH]ccc3c1)nn2C1CCCC1 | 4.92 | 5.03 | 4.39 | 4.32 | 4.53 | 3.29
19 | Cc1ccc(NC(=O)c2cccc(C(C)(C)C#N)c2)cc1Nc1ccc2ncn(C)c(=O)c2c1 | 1.3 | 2.03 | 1.98 | 3.42 | 1.53 | 0.804
20 | O=C1Nc2ccc(CN3C(=O)CSC3=O)cc2/C1=C/c1cc(CN2CCOCC2)c[nH]1 | 1.07 | 1.06 | 0.896 | 1.11 | 0.385 | 0.658
21 | CC(N)C12CC3CC(CC(C3)C1)C2 (stereo not drawn) [Rimantadine Hydrochloride] | 1.07 | 0.924 | 0.781 | 1.07 | 0.658 | 1.17
22 | CC(=O)/N=c1/sc(S(N)(=O)=O)nn1C [Methazolamide] | 1.32 | 0.988 | 0.818 | 0.885 | 0.858 | 1.5
23 | COc1cccc2c1C(=O)c1c(O)c3c(c(O)c1C2=O)C[C@@](O)(C(=O)CO)C[C@@H]3O[C@H]1C[C@H](N)[C@@H](O)[C@H](C)O1 [Epirubicin HCl] | 3.54 | 4.33 | 3.92 | 5.12 | 4.78 | 4.83
24 | N[C@@]1(C(=O)O)CS(=O)(=O)[C@H]2[C@H](C(=O)O)[C@H]21 | 0.494 | 1.32 | 0.671 | 0.749 | 0.743 | 0.75

Row | Compound | Euclidean distance (786-O) | Euclidean distance (A549) | Euclidean distance (DU145) | Euclidean distance (FB) | Euclidean distance (HEPG2) | Euclidean distance (OVCAR4)
25 | Nc1nc2c(ncn2COC(CO)CO)c(=O)[nH]1 [Ganciclovir] | 1.56 | 0.816 | 0.888 | 1.25 | 0.883 | 3.37
26 | O=C(Nc1ccccc1)Nc1ccc(-c2ccc(C(=O)[C@@H]3CCC[C@H]3C(=O)O)cc2)cc1 | 0.735 | 0.898 | 0.804 | 1.29 | 1.92 | 0.814
27 | CCCN(CCC)C(=O)C1=Cc2ccc(-c3ccc(C(=O)N4CCCC4)cc3)cc2N=C(N)C1 [Motolimod (VTX-2337)] | 1.67 | 2.04 | 1.35 | 1.27 | 2.18 | 2.2
28 | OC[C@@H](O)CN1CCN(c2ccccc2)CC1 [Levodropropizine] | 1.23 | 1.05 | 0.896 | 1.17 | 0.732 | 1.12
29 | O=C(CCc1ccc(O)cc1)c1c(O)cc(O)cc1O [Phloretin] | 0.62 | 0.656 | 1.06 | 1.13 | 1.23 | 0.792
30 | Nc1[nH]cnc2ncnc1-2 [Adenine sulfate] | 1.69 | 0.409 | 1.17 | 0.763 | 0.765 | 0.878
31 | O=C1OCCN1/N=C/c1ccc([N+](=O)[O-])o1 [Furazolidone] | 1.14 | 1.26 | 1.02 | 1.13 | 0.999 | 1.09
32 | CO/N=C(\C(=O)N[C@@H]1C(=O)N2C(C(=O)O)=C(COC(C)=O)CS[C@H]12)c1csc(N)n1 [Cefotaxime sodium] | 1.09 | 0.485 | 0.877 | 0.644 | 0.409 | 0.706
33 | COc1cc2c(cc1O)CC[C@@H]1[C@@H]2CC[C@]2(C)[C@@H](O)CC[C@@H]12 [2-Methoxyestradiol (2-MeOE2)] | 2.47 | 2.67 | 2.66 | 2.05 | 2.07 | 2.42
34 | Cc1ccccc1N1C(=O)c2cc(S(N)(=O)=O)c(Cl)cc2NC1C (stereo not drawn) [Metolazone] | 1.06 | 0.914 | 1.26 | 0.909 | 0.715 | 1.05
35 | Cn1c(=O)c2c(ncn2CCO)n(C)c1=O [Etofylline] | 1.39 | 0.749 | 1.18 | 1.08 | 0.452 | 1.26
36 | Cn1c([N+](=O)[O-])cnc1COC(N)=O [Ronidazole] | 1.13 | 0.834 | 0.687 | 1.01 | 0.646 | 1.59
37 | Cc1onc(-c2ccccc2Cl)c1C(=O)N[C@@H]1C(=O)N2[C@@H]1SC(C)(C)[C@@H]2C(=O)O [Cloxacillin Sodium] | 0.711 | 0.744 | 0.6 | 0.941 | 1.02 | 1.39
38 | Oc1c(Cl)cc(Cl)c2cccnc12 [Chloroxine] | 2.07 | 2.64 | 1.54 | 1.48 | 2.06 | 2.02
39 | CC1=C(C(=O)O)N2C(=O)[C@@H](NC(=O)[C@H](N)c3ccc(O)cc3)[C@H]2SC1 [Cefadroxil hydrate] | 1.09 | 0.5 | 0.78 | 0.785 | 0.893 | 0.794
40 | CNC(=O)c1ccccc1Nc1nc(Nc2ccc(N3CCOCC3)cc2OC)ncc1Cl | 2.97 | 3.02 | 2.18 | 3.92 | 2.08 | 3.5
41 | CC[C@@]1(O)C(=O)OCc2c1cc1n(c2=O)Cc2cc3cc(O)ccc3nc2-1 [Hydroxy Camptothecine] | 3.83 | 4.01 | 3.99 | 3.74 | 3.55 | 2.89
42 | O=c1[nH]c2ccccc2n1CCN1CCN(c2cccc(C(F)(F)F)c2)CC1 [Flibanserin] | 1.14 | 1.22 | 0.833 | 1.07 | 0.806 | 1.35
43 | CC(C)[N+](C)(CCOC(=O)C1c2ccccc2Oc2ccccc21)C(C)C [Propantheline bromide] | 0.803 | 0.839 | 0.798 | 0.725 | 0.423 | 0.718
44 | CC(=O)N1CCN(c2ccc(OCC3COC(Cn4ccnc4)(c4ccc(Cl)cc4Cl)O3)cc2)CC1 (stereo not drawn) [Ketoconazole] | 1.55 | 0.896 | 2.29 | 0.789 | 0.391 | 0.644
45 | COc1ccnc(C[S+]([O-])c2nc3cc(OC(F)F)ccc3[nH]2)c1OC (stereo not drawn) [Pantoprazole sodium] | 0.766 | 0.778 | 1.1 | 1.01 | 1.03 | 0.752
46 | CC(C)c1nc(N(C)S(C)(=O)=O)nc(-c2ccc(F)cc2)c1/C=C/[C@@H](O)C[C@@H](O)CC(=O)O [Rosuvastatin Calcium] | 0.535 | 0.682 | 2.17 | 1.71 | 1.03 | 0.889
47 | Cc1cc(-n2c(=O)[nH]c(=O)n(C)c2=O)ccc1Oc1ccc(SC(F)(F)F)cc1 [Toltrazuril] | 1.07 | 0.597 | 0.914 | 0.686 | 0.651 | 1.41
48 | Nc1ccc(S(=O)(=O)NC(=O)c2ccccc2)cc1 [Sulfabenzamide] | 0.937 | 0.388 | 0.77 | 0.837 | 0.665 | 1.75
